About 79,000 compounds went through this panel and 15% of them were active in at least one assay; those are over-represented in the sample as a whole. The source made the active and inactive calls. No stated cut-off is given here; in the data, active means growth inhibition above about 70%; inactive means the rest.
Key:
[1] = NCI Yeast Anticancer Drug Screen. Data for the rad50 strain (AID 155);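 further: 0% = growth of vehicle-only cultures of the same strain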; details: S. cerevisiae rad50 strain growth inhibition, active compounds read high
Procedure, shortened: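 Genetically altered yeast (DNA repair pathway); compound treatment; growth inhibition vs vehicle ctrl.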

[2] = NCI Yeast Anticancer Drug Screen. Data for the mec2-1 strain (AID 157); details: S. cerevisiae mec2-1 strain, active compounds read high
Procedure, shortened: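 Readout is yeast growth inhibition, normalised to vehicle-treated controls, in the mec2-1 strain exposed to compound.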

[3] = NCI Yeast Anticancer Drug Screen. Data for the sgs1 mgt1 strain (AID 161);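 further: 0% = growth of cultures given vehicle only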; details: S. cerevisiae sgs1 mgt1 strain, active compounds read high
Procedure, shortened: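 Growth of a repair-deficient yeast mutant was monitored after compound treatment and expressed as inhibition relative to vehicle-treated cultures.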

[4] = NCI Yeast Anticancer Drug Screen. Data for the cln2 rad14 strain (AID 165);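 further: 0% = growth equal to vehicle treated cultures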; details: S. cerevisiae cln2 rad14 strain, active compounds read high
Procedure, shortened: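 Relative to vehicle controls, growth inhibition of compound-treated cln2 rad14 yeast was recorded.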

[5] = NCI Yeast Anticancer Drug Screen. Data for the bub3 strain (AID 167); details: S. cerevisiae bub3 mutant strain, active compounds read high
Procedure, shortened: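 Yeast carrying a defined mutation is treated with each compound, and growth is compared with that of vehicle-exposed cells to give inhibition.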

[6] = NCI Yeast Anticancer Drug Screen. Data for the mlh1 rad18 strain (AID 175); details: S. cerevisiae mlh1 rad18 strain growth inhibition, active compounds read high
Procedure, shortened: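 Test agents were incubated with a yeast strain of defined genotype (DNA damage repair defect). Inhibition of growth was derived by comparison with vehicle-exposed cultures.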

[7] = at 5.0 µM (retest, dose inferred, filed as 0.5)
[8] = at 50.0 µM (retest, dose inferred, filed as 5.0)

Measured: growth inhibition

CCCCCCCCNc1nc(Cl)nc2c1cnn2C
inactive: [1]; [7] 2% | [1]; [8] 40% | [1]; at 50.0 µM 0.3% | [2]; [7] -1% | [2]; [8] 59% | [2]; at 50.0 µM -17.9% | [3]; [7] 3% | [3]; [8] 68% | [3]; at 50.0 µM 24.2% | [4]; [7] -4% | [4]; [8] 62% | [4]; at 50.0 µM -10.6% | [5]; [7] -5% | [5]; at 50.0 µM 42.4% | [6]; [7] 12% | [6]; at 50.0 µM 45.5%
active: [5]; [8] 80% | [6]; [8] 84%

CN(C)c1ccc(C2CC(C)(N3CCCC3)Oc3cc4c(cc32)OCO4)cc1 (configuration not stated)
active: [5]; [8] 84%
inactive: [1]; [7] 23% | [1]; [8] 42% | [1]; at 50.0 µM 17.1% | [2]; [7] 2% | [2]; [8] 24% | [2]; at 50.0 µM 5% | [3]; [7] -10% | [3]; [8] 43% | [3]; at 50.0 µM 13.3% | [4]; [7] 9% | [4]; [8] 50% | [4]; at 50.0 µM 23.9% | [5]; [7] 11% | [5]; at 50.0 µM 26.9% | [6]; [7] 12% | [6]; [8] 32% | [6]; at 50.0 µM 33.5%

CN1CC[N+](C)(Cc2ccc(C[N+]3(C)CC[N+](C)(Cc4ccc(CCl)cc4)CC3)cc2)CC1 (configuration not stated)
active: [1]; [8] 97% | [1]; at 50.0 µM 99.2% | [2]; [8] 95% | [2]; at 50.0 µM 99.4% | [3]; [8] 83% | [3]; at 50.0 µM 99.4% | [4]; [8] 95% | [4]; at 50.0 µM 98.1% | [5]; [8] 98% | [5]; at 50.0 µM 99.5% | [6]; [8] 98% | [6]; at 50.0 µM 99.3%
inactive: [1]; [7] 2% | [2]; [7] 4% | [3]; [7] 2% | [4]; [7] -3% | [5]; [7] 1% | [6]; [7] 2%

CC(CC(C)[C@H]1CCC2[C@H]3C(CC[C@@]21C)[C@@]1(C)CCC(O)C[C@H]1C[C@@H]3O)C(=O)O (some centres not stated)
inactive: [1]; [7] 10% | [2]; [7] -7% | [3]; [7] -4% | [4]; [7] -4% | [5]; [7] -20% | [6]; [7] 14%
active: [1]; [8] 97% | [1]; at 50.0 µM 98.4% | [2]; [8] 98% | [2]; at 50.0 µM 97.5% | [3]; [8] 97% | [3]; at 50.0 µM 98.7% | [4]; [8] 99% | [4]; at 50.0 µM 97.1% | [5]; [8] 98% | [5]; at 50.0 µM 99% | [6]; [8] 98% | [6]; at 50.0 µM 98.2%

CCC[CH2][Sn]([CH2]CCC)([O]C(=O)c1cc(OC)c(OC)c(OC)c1)[O]C(=O)c1cc(OC)c(OC)c(OC)c1
active: [1]; [7] 96% | [1]; [8] 96% | [1]; at 50.0 µM 71.9% | [2]; [7] 96% | [2]; [8] 96% | [2]; at 50.0 µM 84.7% | [3]; [7] 94% | [3]; [8] 94% | [3]; at 50.0 µM 74.8% | [4]; [7] 95% | [4]; [8] 95% | [4]; at 50.0 µM 80% | [5]; [7] 97% | [5]; [8] 97% | [5]; at 50.0 µM 74.8% | [6]; [7] 96% | [6]; [8] 96% | [6]; at 50.0 µM 78.5%

CC(C)CCCC(O)CNCc1ccccc1 (configuration not stated)
inactive: [1]; [7] 9% | [1]; [8] 27% | [1]; at 50.0 µM -1.95% | [2]; [7] 17% | [2]; [8] 38% | [2]; at 50.0 µM 11.4% | [3]; [7] 13% | [3]; [8] -11% | [3]; at 50.0 µM 28.2% | [4]; [7] 13% | [4]; [8] 36% | [4]; at 50.0 µM -18.9% | [5]; [7] 5% | [5]; [8] 44% | [6]; [7] 7% | [6]; [8] 15% | [6]; at 50.0 µM 10.2%
active: [5]; at 50.0 µM 82%

O=C1N=c2ccc(Br)cc2=C1c1sc(=O)n(Cc2nc3ccccc3[nH]2)c1O
active: [1]; at 50.0 µM 70.5% | [3]; at 50.0 µM 79.2% | [6]; at 50.0 µM 88.7%
inactive: [1]; [7] 3% | [1]; [8] -8% | [2]; [7] -11% | [2]; [8] 8% | [2]; at 50.0 µM 54% | [3]; [7] -2% | [3]; [8] 4% | [4]; [7] -6% | [4]; [8] 6% | [4]; at 50.0 µM 55.7% | [5]; [7] 1% | [5]; [8] 13% | [5]; at 50.0 µM 9.4% | [6]; [7] 0% | [6]; [8] 38%

N=c1n(CC(=O)NC23CC4CC(CC(C4)C2)C3)c2ccccc2n1CC(=O)NC12CC3CC(CC(C3)C1)C2
inactive: [1]; [7] -4% | [1]; [8] 34% | [1]; at 50.0 µM 59.1% | [2]; [7] -15% | [2]; [8] 8% | [2]; at 50.0 µM 34.2% | [3]; [7] -2% | [3]; [8] 42% | [3]; at 50.0 µM 44.5% | [4]; [7] -14% | [4]; [8] 25% | [4]; at 50.0 µM 44% | [5]; [7] -19% | [5]; [8] 12% | [5]; at 50.0 µM 59.5% | [6]; [7] -5% | [6]; [8] 27%
active: [6]; at 50.0 µM 79.1%

COc1nc2c(ccn2C2OC(COC(C)=O)C(OC(C)=O)C(OC(C)=O)C2OC(C)=O)c(=O)n1C (configuration not stated)
inactive: [1]; [7] 2% | [1]; [8] -2% | [1]; at 50.0 µM 15.2% | [2]; [7] 1% | [2]; [8] -4% | [2]; at 50.0 µM 14.8% | [3]; [7] -5% | [3]; [8] -5% | [3]; at 50.0 µM 4.45% | [4]; [7] -2% | [4]; [8] -3% | [4]; at 50.0 µM 2.35% | [5]; [7] -2% | [5]; [8] -8% | [5]; at 50.0 µM -5.9% | [6]; [7] 1% | [6]; [8] -2% | [6]; at 50.0 µM 2.15%

Cc1ccc(C(=O)CCCN2CCOCC2)c(C)c1
inactive: [1]; [7] 13% | [1]; [8] 46% | [2]; [7] 5% | [2]; [8] 30% | [2]; at 50.0 µM 38.8% | [3]; [7] 27% | [3]; [8] 57% | [3]; at 50.0 µM 58.8% | [4]; [7] 29% | [4]; [8] 63% | [4]; at 50.0 µM 50.5% | [5]; [7] 30% | [5]; [8] 69% | [6]; [7] 5% | [6]; [8] 43%
active: [1]; at 50.0 µM 77.5% | [5]; at 50.0 µM 73.8% | [6]; at 50.0 µM 72.8%

O=C(CCN1CCOCC1)c1ccc(Oc2ccc(F)cc2)cc1
inactive: [1]; [7] 65% | [1]; at 50.0 µM 67.2% | [2]; [7] 64% | [4]; [7] 64% | [4]; [8] 66%
active: [1]; [8] 87% | [2]; [8] 95% | [2]; at 50.0 µM 77% | [3]; [7] 80% | [3]; [8] 95% | [3]; at 50.0 µM 85.2% | [4]; at 50.0 µM 78.1% | [5]; [7] 88% | [5]; [8] 98% | [5]; at 50.0 µM 85.4% | [6]; [7] 74% | [6]; [8] 90% | [6]; at 50.0 µM 88%

COc1cc(/C=N/NC(=S)Nc2ccccc2)ccc1O
active: [3]; [8] 82% | [5]; at 50.0 µM 77.7%
inactive: [1]; [7] -20% | [1]; [8] 13% | [1]; at 50.0 µM 20.8% | [2]; [7] -10% | [2]; [8] 34% | [2]; at 50.0 µM 27.4% | [3]; [7] -7% | [3]; at 50.0 µM 66.7% | [4]; [7] -31% | [4]; [8] 9% | [4]; at 50.0 µM -23.4% | [5]; [7] -11% | [5]; [8] 60% | [6]; [7] -16% | [6]; [8] 49% | [6]; at 50.0 µM 30.1%

CCn1c2ccc(N)cc2c2c(N)c(-n3cccc3)ccc21
active: [1]; at 50.0 µM 94.5% | [3]; [8] 71% | [3]; at 50.0 µM 97.5% | [5]; [8] 86% | [5]; at 50.0 µM 87.5% | [6]; at 50.0 µM 91.5%
inactive: [1]; [7] 1% | [1]; [8] 61% | [2]; [7] 3% | [2]; [8] 54% | [2]; at 50.0 µM 64.2% | [3]; [7] -7% | [4]; [7] -6% | [4]; [8] 50% | [4]; at 50.0 µM 61.9% | [5]; [7] -2% | [6]; [7] 4% | [6]; [8] 57%

Cc1ccc(N=Nc2c(-c3ccccc3)nn(C(=S)S)c2-c2ccccc2)cc1
inactive: [1]; [7] 8% | [1]; [8] 48% | [1]; at 50.0 µM 49.7% | [2]; [7] 9% | [2]; [8] 37% | [2]; at 50.0 µM 38.5% | [3]; [7] 12% | [3]; at 50.0 µM 55.8% | [4]; [7] 5% | [4]; [8] 39% | [4]; at 50.0 µM 16.2% | [5]; [7] 36% | [6]; [7] 7% | [6]; [8] 34% | [6]; at 50.0 µM 61.8%
active: [3]; [8] 72% | [5]; [8] 84% | [5]; at 50.0 µM 85.2%

Source: PubChem BioAssay (NCI)
